Compounds with a hit are over-represented: about 1.2% of the library has one in this group of screens.
ERG-DNA inh: blocks human ERG Ets domain binding to DNA; Potency, µM (doses to about 76.9 µM), without a hit: at the highest dose FP activity, negative = inhibition, hits mostly inhibitors; fluorescence polarization, His-ERG Ets domain / labelled DNA; 370,000 tested, 0.028% active; P11308; active = well fitted inhibition curve with a large enough effect in the polarisation, with a control signal flat; inconclusive = small, poorly fitted or top-dose-only effect, or effect the other way, or a change in a side signal; inactive = no such curve, though single readings can be large or run the other way; the % refers to the polarisation;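 note: polarization taken with two DNA probes labelled with fluorescein and Texas red; % of control where 0% means no effect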
Target sequence (P11308 whole entry, looked up, the tested form may be a part): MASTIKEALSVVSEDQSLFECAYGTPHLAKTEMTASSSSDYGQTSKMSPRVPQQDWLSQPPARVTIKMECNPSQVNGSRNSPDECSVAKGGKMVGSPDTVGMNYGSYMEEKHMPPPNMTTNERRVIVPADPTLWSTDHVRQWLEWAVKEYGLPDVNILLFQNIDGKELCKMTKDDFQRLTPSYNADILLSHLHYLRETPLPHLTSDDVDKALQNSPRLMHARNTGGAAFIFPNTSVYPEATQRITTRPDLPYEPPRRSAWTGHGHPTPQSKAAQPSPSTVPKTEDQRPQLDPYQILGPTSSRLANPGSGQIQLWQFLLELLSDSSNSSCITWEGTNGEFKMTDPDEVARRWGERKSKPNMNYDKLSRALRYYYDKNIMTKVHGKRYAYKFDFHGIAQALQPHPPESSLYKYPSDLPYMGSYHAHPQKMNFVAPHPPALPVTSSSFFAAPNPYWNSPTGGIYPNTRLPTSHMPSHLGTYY
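His-tagged ERG Ets domain (1 uM in the protein solution; 300mM KCl, 50mM Tris-HCl, 1mM EDTA, 1mM DTT, pH 7.5) received compound, then a probe mix of 5 nM fluorescein-DNA and 100nM Texas-615-DNA. Fluorescence polarization was read for both dyes.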
BRCA1 expr act: increases BRCA1 expression. MCF7-BRCA1-FFLuc reporter, luminescence, 48 h; response scale: scaled: vehicle 0%, 10 µM genistein 100%. Potency, µM (series often up to 46.1 µM), without a hit: at the top dose activation, usual class: activators. 380,000 tested, 1.1% active. AID 624202; note: nearly all actives have a fitted effect of over 80% in size
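Cells: MCF7-BRCA1-FFLuc, 2000/well. Exposure: 48 h, 37 °C, 5% CO2. Read: luminescence, 15 min post-substrate. Controls: genistein 10 microM (maximal activation), DMSO (neutral).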
B2AR arrestin: recruits beta-arrestin to the human beta2-adrenergic receptor; P07550; beta-arrestin recruitment to beta2AR, cell-based reporter; Potency, µM (doses to about 46.1 µM), for the others: top-dose activation, most hits filed as activators; 330,000 tested, 0.02% active; AID 492947;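 note: 0% = DMSO controls and full agonism = EC100 isoproterenol or metaproterenol; nearly all actives have a fitted effect of over 65% in size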
Mito fusion act: blocks mitochondrial division or promotes mitochondrial fusion; S. cerevisiae fusion-defective mutant growth rescue, CellTiterGlo 48 h; Potency, µM (doses to about 46.1 µM), for the others: at the top dose growth rescue (activation), most hits filed as activators; 320,000 tested, 0.23% active; note: % of control where 0% means no effect; nearly all actives have a fitted effect of over 45% in size
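Temperature-sensitive fusion-defective S. cerevisiae (e.g. fzo1-1, mgm1-5) were grown with compound in YPEG medium (3% ethanol, 3% glycerol) for 48 hours at 37C. Growth rescue was measured as viability by CellTiterGlo luminescence after 10 minutes at ambient.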
* = called active by the depositor; ! = not confirmed by another sample. Unless noted, calls come from the whole dose curve; as a rule, active = well fitted curve in the direction sought with a large enough effect; inconclusive = small, poorly fitted or top-dose-only effect, or another doubt; inactive = no such curve, though single readings can be large; an effect the other way counts as inactive or inconclusive. Potency is the fitted concentration of half-maximal effect.

How did COc1ccc(/C=N/NC(=O)CC(=O)N/N=C/c2ccc(OC)cc2)cc1 do in these assays?
ERG-DNA inh: 1%; BRCA1 expr act: -3%; B2AR arrestin: 0%; Mito fusion act: -6%

How did Cc1csc(Nc2nc(N)c(C(=O)Nc3ccccc3)o2)n1 do in these assays?
ERG-DNA inh: -5%; BRCA1 expr act: 7.9µM*; B2AR arrestin: 0%; Mito fusion act: -6%

Results for Fc1ccc(CNc2nc(-c3ccccc3)cc(C(F)(F)F)n2)cc1 ?
ERG-DNA inh: 10%; BRCA1 expr act: 0%

What do the screens show for `COCCn1c(C)cc(C(=O)COC(=O)c2cccnc2SC)c1C`?
BRCA1 expr act: 8.9µM*; B2AR arrestin: -1%

How did COC(=O)c1cc(C)nc2c1c(=O)nc(SCc1cccc(C)c1)n2C1CC1 do in these assays?
ERG-DNA inh: 1%

What do the screens show for `Cc1cc(OCc2nc(-c3cccs3)no2)cc(C)c1Cl`?
ERG-DNA inh: -9%; BRCA1 expr act: 33%; B2AR arrestin: 0%; Mito fusion act: 7%

What do the screens show for `NC(=O)c1cccnc1Nc1ccccc1F`?
ERG-DNA inh: 1%; BRCA1 expr act: inconclusive; B2AR arrestin: 0%; Mito fusion act: 0%

Results for O=c1c(Cl)c(Cl)cnn1-c1ccccc1 ?
ERG-DNA inh: 7%; BRCA1 expr act: -90%; B2AR arrestin: 0%; Mito fusion act: -3%

Results for Cc1nn(-c2ccccc2)c(C)c1/C=N/NC(=O)CSc1nnc(SCc2ccccc2Cl)s1 ?
ERG-DNA inh: -14%; BRCA1 expr act: 13µM*; B2AR arrestin: inconclusive; Mito fusion act: 0%

Results for Clc1cnc(N/N=C/c2ccncc2)c(Cl)c1 ?
ERG-DNA inh: -2%; BRCA1 expr act: 11%; B2AR arrestin: 0%; Mito fusion act: -10%

What do the screens show for `Cc1ccc(CSCc2nc3ccccc3[nH]2)cc1`?
ERG-DNA inh: 3%; BRCA1 expr act: 64%; B2AR arrestin: 0%; Mito fusion act: 4%

How did CCCCn1c(SCC(=O)Nc2cc(C)[nH]n2)nc2ccsc2c1=O do in these assays?
ERG-DNA inh: 0%; BRCA1 expr act: 0%; B2AR arrestin: -1%; Mito fusion act: 0%

What do the screens show for `Nc1c(C(=O)N2CCOCC2)sc2nc3c(cc12)CCCC3`?
ERG-DNA inh: -4%; BRCA1 expr act: -38%; B2AR arrestin: 0%; Mito fusion act: -4%

What do the screens show for `CN(CC(=O)Nc1c(Cl)cccc1Cl)C(=O)c1cc(-c2cccs2)nn1-c1ccccc1`?
BRCA1 expr act: -50%; B2AR arrestin: -1%; Mito fusion act: 20µM*

How did c1ccc(OCc2nc(-c3cccs3)no2)cc1 do in these assays?
ERG-DNA inh: -8%; BRCA1 expr act: 11µM*; B2AR arrestin: 4%; Mito fusion act: 4%

How did Cc1cc(Cl)ccc1Nc1ncccc1C(N)=O do in these assays?
ERG-DNA inh: 7%; BRCA1 expr act: 4.5µM*; B2AR arrestin: 0%; Mito fusion act: inconclusive

How did COc1cc2ncnc(Nc3cccc(Cl)c3)c2cc1OC do in these assays?
BRCA1 expr act: -35%; B2AR arrestin: 0%; Mito fusion act: 3.3µM*!

How did O=C(Nc1nnc(C2CCCC2)s1)C1CCC1 do in these assays?
ERG-DNA inh: -2%; BRCA1 expr act: 11µM*; B2AR arrestin: 0%; Mito fusion act: 1%

What do the screens show for `CCc1cccc(NC(=O)Cn2c(-c3ccc(F)cc3)cc(C(C)=O)c2C)c1`?
ERG-DNA inh: 0%

What do the screens show for `O=S(=O)(c1cccc(C(F)(F)F)c1)N1CCC(Oc2ccc(-n3cnnn3)cc2)CC1`?
ERG-DNA inh: 1%

Results for Cc1ccc(SCCN2CCC(C(C)(C)C)CCC2=O)cc1 (stereo not drawn) ?
ERG-DNA inh: -5%; BRCA1 expr act: inconclusive; B2AR arrestin: -1%; Mito fusion act: 2%

Results for O=C(COc1ccc(-c2nnco2)cc1)Nc1c(F)cccc1F ?
ERG-DNA inh: 3%; BRCA1 expr act: 0%; B2AR arrestin: 0%; Mito fusion act: 4%

What do the screens show for `Cc1ccc(OCc2nc(-c3ccccc3)no2)cc1`?
ERG-DNA inh: -4%; BRCA1 expr act: 8.9µM*; B2AR arrestin: 0%; Mito fusion act: -8%

Results for COC(=O)c1cc2sc(C)cc2n1Cc1nc(-c2ccc(C)cc2)oc1C ?
ERG-DNA inh: 0%

What do the screens show for `Oc1ccc(/C=N/NC(=S)N/N=C/c2ccc(O)cc2)cc1`?
ERG-DNA inh: 14%; BRCA1 expr act: 8.9µM*; B2AR arrestin: 0%; Mito fusion act: -2%

How did Cc1c(-c2nc(-c3ccc4c(c3)OCO4)no2)nnn1-c1cccc(C(F)(F)F)c1 do in these assays?
ERG-DNA inh: -8%

Results for CC(C)(C)n1ncc2c(=O)n(CC(=O)Nc3ccc(Cl)cc3)cnc21 ?
ERG-DNA inh: 4%; BRCA1 expr act: -17%; B2AR arrestin: 0%; Mito fusion act: 2%

What do the screens show for `Clc1ccc(/C=N/N2CCCCC2)cc1`?
ERG-DNA inh: -6%; BRCA1 expr act: 43%; B2AR arrestin: 0%; Mito fusion act: -2%

Results for CC(=O)c1cccc(NC(=O)c2cc(-c3cccs3)on2)c1 ?
ERG-DNA inh: 7%; BRCA1 expr act: 10µM*; B2AR arrestin: 0%; Mito fusion act: 3%

How did COCc1cc(C)nc(SCC(=O)Nc2ccc(C)c(C)c2)c1C#N do in these assays?
ERG-DNA inh: -3%; BRCA1 expr act: 4µM*; B2AR arrestin: 0%; Mito fusion act: -1%

Results for O=C(NCCc1ccc(Cl)cc1)C(=O)NCC(c1cccs1)S(=O)(=O)c1ccccc1 (stereo not drawn) ?
ERG-DNA inh: -1%

What do the screens show for `COc1ccc(S(=O)(=O)c2cn(CC(=O)Nc3cc(C)ccc3C)c3ccccc3c2=O)cc1`?
ERG-DNA inh: -1%; BRCA1 expr act: 12%

What do the screens show for `CCc1ccccc1N(C)C(=O)C1CCCN(c2ncnc3c2nc2n3CCCCC2)C1` (stereo not drawn)?
ERG-DNA inh: 1%

What do the screens show for `CN(C)/[N+]([O-])=N/Oc1cc(F)c([N+](=O)[O-])cc1[N+](=O)[O-]`?
BRCA1 expr act: -4%

How did O=C(NCc1cccs1)c1cc(-c2ccccc2)on1 do in these assays?
BRCA1 expr act: 5µM*; B2AR arrestin: 0%; Mito fusion act: -2%

What do the screens show for `O=C(/C=C\c1ccco1)c1ccc(NC(=O)c2ccco2)cc1`?
ERG-DNA inh: -4%; BRCA1 expr act: 1.8µM*; B2AR arrestin: 0%; Mito fusion act: 9%

What do the screens show for `COc1cccc(-c2cc(C(=O)NCc3ccco3)no2)c1`?
ERG-DNA inh: 0%; BRCA1 expr act: 7.9µM*; B2AR arrestin: 0%; Mito fusion act: -2%

How did Cc1cc(C)cc(NC(=O)CSc2nnc(-c3cc4occc4n3C)n2-c2ccccc2C)c1 do in these assays?
ERG-DNA inh: -2%

How did Cc1ccc(SCCC(=O)N2CCC(C)CC2)cc1 do in these assays?
ERG-DNA inh: -5%; BRCA1 expr act: 10µM*; B2AR arrestin: 11%; Mito fusion act: 6%

Results for COc1ccc(C(=O)Nc2ccc(N3CCN(C)CC3)cc2)cc1 ?
ERG-DNA inh: -18%; BRCA1 expr act: 2.2µM*; B2AR arrestin: -1%; Mito fusion act: 1%
